# Source: PubChem BioAssay AID686979 (National Center for Advancing Translational Sciences (NCATS), 2013)
# Screen size: about 420,000 compounds; about 50,000 (12%) were called active. Inconclusive results (about 26%) are left out. The call rests on the fitted dose curve; in most records, active means well fitted inhibition curve with a large enough effect; inconclusive means small, poorly fitted or top-dose-only effect; inactive means flat fitted curve, though single readings scatter. What follows is part of a selection rich in actives, with near analogues and random picks from the rest. A call without a number means that no potency is given here.
# Test: qHTS for Inhibitors of human tyrosyl-DNA phosphodiesterase 1 (TDP1): qHTS in cells in presence of CPT; further: nearly all actives have a fitted effect of over 55% in size
# Details: chicken DT40 Tdp1-/-;hTDP1 cells + 20 nM CPT, ATP luminescence, 48 h; series mostly up to 46.2 µM
# Procedure, shortened: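 Chicken DT40 Tdp1-/- cells complemented with human TDP1, 400 cells/well, exposed to compounds plus 20 nM camptothecin for at least 48 h at 37 C; viability read as ATP content by CellTiter-Glo luminescence.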
# Potency means the concentration at half of the fitted maximal effect.
row,SMILES,Potency
1,CC1CCCCN1C(=S)NCc1ccccc1 (stereo not drawn),inactive
2,CCOC(=O)c1c(-c2ccc(C)cc2)csc1/N=C(\C)C1=C(O)c2ccccc2C1=O,23.1 µM (active)
3,O=C(O)c1ccc(NC(=O)c2cn(-c3ccccc3)nc2-c2ccc(Cl)cc2)cc1,20.6 µM (active)
4,CC(CO)N1CCS(=O)(=O)CC1 (stereo not drawn),inactive
5,CCCN(CCC)c1ccc(C(O)c2nnc(-c3ccccc3)o2)cc1 (stereo not drawn),inactive
6,CCc1ccc(CN(C)C(C)C(=O)Nc2ccc(S(=O)(=O)N3CCCC3)cc2)cc1 (stereo not drawn),18.4 µM (active)
7,COCC1CCCCN1C(=O)c1cc(COc2ccc(C)c(C)c2)on1 (stereo not drawn),20.6 µM (active)
8,COc1ccc(N2CCN(Cc3nnc(-c4ccccc4)o3)CC2)cc1,inactive
9,O=C(C1CCCO1)N1CCN(S(=O)(=O)c2ccc(Br)cc2)CC1 (stereo not drawn),inactive
10,Cc1ccc(NC(=O)Cn2cnc3nc4c(cc3c2=O)CCCC4)cc1Cl,inactive
11,CCOc1ccc(C(=O)Nc2ccncc2)cc1,10.3 µM (active)
12,Cc1ccc(C2(C)NC(=O)N(CC(=O)N3CC(=O)Nc4ccccc43)C2=O)cc1 (stereo not drawn),inactive
13,COc1ccc(NC(=O)COC(=O)c2n[nH]c3ccccc23)c(OC)c1,inactive
14,O=C1NC(Nc2nc3ccccc3s2)(C(F)(F)F)C(=O)N1C1CCCCC1 (stereo not drawn),25.9 µM (active)
15,CC(C)N(Cc1nnc(-c2ccc(Cl)cc2)o1)C(=O)C1=COCCO1,9.2 µM (active)
16,COc1ccc(-n2nnnc2CNC(=O)c2ccc3ccccc3c2)cc1,inactive
17,O=C(NC(Cc1ccc(O)cc1)C(=O)O)/C(=C/c1ccccc1)NC(=O)c1ccccc1 (stereo not drawn),inactive
18,COCCn1c(=S)[nH]c2cc(C(=O)NCCc3ccc(OC)c(OC)c3)ccc2c1=O,inactive
19,CC(C)CCN1CCN=C1N(C)C,inactive
20,CC(C)CC(NS(=O)(=O)c1ccc2c(c1)oc(=O)n2C)C(=O)NCc1ccccc1Cl (stereo not drawn),inactive
21,CC(=O)c1ccc(OC(=O)N2CCOCC2)cc1,inactive
22,COc1ccc(CCNC(=O)COC(=O)c2ccc[nH]c2=O)cc1,inactive
23,O=C(COc1ccccc1O)NC1CCCC1,inactive
24,CN[C@@H]1[C@@H](O)[C@@H](O[C@@H]2[C@H](O)[C@H](O[C@H]3OC(CN)=CC[C@H]3N)[C@@H](N)C[C@H]2N)OCC1(C)O (stereo partly drawn),inactive
25,C=CCOC(=O)C1=C[C@@H](c2ccccc2)C[C@@H](OCc2ccc(CO)cc2)O1,inactive
26,CN(Cc1ccccc1)C(=O)CCS(=O)(=O)c1cc(Br)cc2c1N(C(=O)C1CC1)CC2,13 µM (active)

row,SMILES,Potency
1,Cc1nc2ccccc2nc1CC(O)(c1ccccc1)c1ccccc1,inactive
2,O=C(Cn1cnc2ccccc2c1=O)NNC(=O)c1ccccc1F,inactive
3,O=C(CCCN1C(=O)c2ccccc2C1=O)Oc1ccc(Cl)cc1,inactive
4,Cc1cc(C)nc(Nc2n[nH]c(-c3ccccc3N)n2)n1,inactive
5,Cc1ccc(C(=O)N2CCc3cc(CNC(=O)c4ccc(Br)cc4)ccc32)cc1,inactive
6,O=C(O)CCCCC(=O)O,inactive
7,CC(C)CCn1c(CN(C)Cc2ccccc2)nc2c1c(=O)n(C)c(=O)n2C,6.51 µM (active)
8,CNC(=O)c1cccc2nc3ccccc3nc12,inactive
9,c1ccc(-c2noc(-c3cccs3)n2)nc1,8.2 µM (active)
10,CN(CC(=O)Nc1ccc(F)c(F)c1F)C(=O)C1CC(=O)N(C2CCCC2)C1 (stereo not drawn),inactive
11,COc1cc(CO)ccc1OCC(=O)Nc1cccc2ccccc12,inactive
12,Cc1ccc(C(=O)NCCNS(=O)(=O)c2ccccc2)cc1,inactive
13,COc1ccc(/C=C2\SC(=S)N(CCC(=O)Nc3cccc(C(=O)O)c3)C2=O)cc1OC,inactive
14,Cc1cc(Cl)ccc1NC(=S)NCCCN1CCCC1=O,inactive
15,Cc1ccc2c(c1)N(CC(=O)NCCCN1CCCCC1)C(=O)c1cccnc1O2,inactive
16,COc1ccc(C(=O)Nc2ccc(CN3CCOCC3)cc2)cc1,inactive
17,Cc1c(NC(=O)CSc2nnnn2-c2ccc(C(=O)O)cc2)c(=O)n(-c2ccccc2)n1C,inactive
18,CCN1CCN(C(=O)N[C@@H](C(=O)N[C@@H]2C(=O)N3C(C(=O)O)=C(CSc4nnnn4C)CS[C@H]23)c2ccc(O)cc2)C(=O)C1=O,inactive
19,CC(C)(C)NC(=O)C(=O)NN=C1CCCCCCC1,inactive
20,O=c1c2ccccc2nc2n1C(CSCc1ccccc1)CS2 (stereo not drawn),8.2 µM (active)
21,O=C(Nc1ccccc1C(=O)O)c1ccc(N2C(=O)C3CC=CCC3C2=O)cc1 (stereo not drawn),inactive
22,C/C(=N\NC(=O)CCn1nc(C)cc1C)C(C)(C)C,inactive
23,N#Cc1cccc(NC(=O)CCC2CCCC2)c1,inactive
24,COc1ccc(/C(=N\O)c2nccc3cc(OC)c(OC)cc23)cc1OC,inactive
25,C/C(=N/NC(=O)CCc1ccccc1)c1ccco1,inactive
26,N#CCSc1nc2c(c(=O)n1Cc1ccccc1)C1(CCCC1)Cc1ccccc1-2,16.4 µM (active)

row,SMILES,Potency
1,Cc1cccc(NC(=O)C2CCCN(C(=O)Nc3ccc(F)cc3)C2)c1C (stereo not drawn),inactive
2,COc1ccc(C(=O)NCC2CCCO2)cc1S(=O)(=O)NCc1ccc(Cl)cc1 (stereo not drawn),inactive
3,COc1ccc(-c2cc(=O)oc3cc(OCC(=O)N[C@@H](Cc4c[nH]c5ccccc45)C(=O)O)ccc23)cc1,inactive
4,CCn1c(SCC(=O)NC2CCCC2)nnc1-c1ccoc1C,inactive
5,COc1ccc(C2OCC3(CO2)SC(=O)NC3=O)cc1OC (stereo not drawn),inactive
6,CC(C)CC[n+]1ccn(C2=C([O-])c3ccccc3C(=O)/C2=N\S(=O)(=O)c2ccccc2)c1,11.6 µM (active)
7,CSc1nccc(NC(=O)c2ccc(C(C)(C)C)cc2)n1,9.2 µM (active)
8,O=C(CN1C(=O)S/C(=C\c2ccccc2F)C1=O)NCCCn1ccnc1,inactive
9,C(=Nc1ccc(/C=C/c2ccnc3ccccc23)cc1)c1cc2c3c(c1)CCCN3CCC2,11.2 µM (active)
10,O=C(NC1CCCC1)C(=O)c1c[nH]c2ccccc12,inactive
11,COc1ccc2[nH]c(=S)cc(C)c2c1,inactive
12,CCN(CC(=O)Nc1cc(Cl)ccc1C)C(=O)CSCc1ccc(C)cc1,1.3 µM (active)
13,O=c1[nH]c(/C=C/c2cccc(Br)c2)nc2ccccc12,inactive
14,CCN(CC)S(=O)(=O)c1ccc(N2CCOCC2)c(C(=O)O)c1,inactive
15,O=C(NCCc1ccc(C(F)(F)F)cc1)c1ccc2c(c1)OCO2,inactive
16,OC[C@H]1O[C@@H](c2nc(-c3nc(-c4ccc(F)cc4)no3)cs2)[C@H](O)[C@@H](O)[C@H]1O,inactive
17,CC1=NOC(=O)/C1=C\c1ccccc1,inactive
18,CCOc1ccc(CCNC(=O)c2c(C)oc3ncn(C)c(=O)c23)cc1,inactive
19,COc1ccc(S(=O)(=O)NC(C)C(=O)NCc2ccncc2)cc1Cl (stereo not drawn),inactive
20,COc1ccc(C)cc1S(=O)(=O)NC1CCCCC1,inactive
21,COc1ccc([N+](=O)[O-])cc1NC(=O)COC(=O)/C=C/c1ccco1,inactive
22,C#CCNc1ccc(C(=O)OCC)cc1,inactive
23,COC(=O)Cc1ccc(Oc2ncc(C(F)(F)F)cc2Cl)cc1,inactive
24,Cc1ccc(-n2c(Cc3cccs3)nnc2SCC(=O)OC(C)C)cc1,inactive
25,O=C(c1ccco1)n1nc(-c2ccc(Cl)cc2)nc1NCc1ccccc1,18.4 µM (active)
26,CC(=O)N/N=C/c1cc2c(cc1[N+](=O)[O-])OCO2,inactive

row,SMILES,Potency
1,CCOC(=O)[C@]12CCC=C1N(CCC1=CCCCC1)C(=O)[C@H](CC(=O)NCc1ccc(C)o1)C2,16.4 µM (active)
2,S=C(NN=Cc1ccccn1)Nc1ccccn1,1.46 µM (active)
3,N#Cc1cccc(CN2CCC(=O)N(CCO)CC2)c1,inactive
4,Cc1ccc(S(=O)(=O)/N=C(/Nc2ccccn2)c2ccc(Cl)cc2)cc1,inactive
5,Cc1[nH]c(=O)c(C(=O)/C=C/c2ccccc2)c2c1CCCC2,5.8 µM (active)
6,OC(COc1ccc2ccccc2c1)Cn1cncn1 (stereo not drawn),inactive
7,COCc1cc(C(C)=O)ccc1OC,inactive
8,COc1cccc(NC(=O)CN(C)C(C)C(=O)Nc2ccc(C#N)cc2)c1 (stereo not drawn),inactive
9,Nc1cccc(OCCCCCOc2cccc(N)c2)c1,inactive
10,O=C(NCc1cccs1)C1CCN(S(=O)(=O)c2ccc(Cl)cc2)CC1,inactive
11,O=C(COC(=O)COc1ccccc1F)Nc1cccc(S(=O)(=O)N2CCCCC2)c1,inactive
12,CC(C)Oc1ccc(C(=O)Nc2cc(=O)n(C)c(=O)n2C)cc1,inactive
13,NS(=O)(=O)c1ccc(CCNC(=O)c2ccc([N+](=O)[O-])cc2[N+](=O)[O-])cc1,inactive
14,COC(=O)Cc1c(O)ccn(Cc2cccc(C(F)(F)F)c2)c1=O,inactive
15,Cc1ccn2c(Nc3ccc4c(c3)OCCO4)c(-c3ccc(C)s3)nc2c1,inactive
16,N/C(=N\OS(=O)(=O)c1cccc([N+](=O)[O-])c1)c1ccncc1,inactive
17,COCCNC(=O)c1ccc2c(c1)N=C(C)c1cc(C)ccc1S2,0.517 µM (active)
18,O=C1NN(c2ccccc2)C(=O)/C1=C/c1ccc(-c2cccc(C(=O)O)c2)o1,inactive
19,C[C@H](CO)N1C[C@H](C)[C@@H](CN(C)S(=O)(=O)c2ccc(F)cc2)Oc2c(NC(=O)Nc3ccccc3)cccc2C1=O,inactive
20,Cc1ccc2c(C)c(C(=O)N3CCN(c4ccncc4)CC3)oc2c1C,23.1 µM (active)
21,CCS(=O)(=O)Nc1cc(C(=O)OC)ccc1C(=O)OC,inactive
22,Cn1nccc1CNC(=O)c1ccnn1C,inactive
23,C=CCOc1ccc(C(=O)Nc2ccccc2C(=O)N2CCCC2)cc1,inactive
24,CNC(=O)C1CC(=O)N(c2ccc(OCC(=O)Nc3ccccc3C)cc2)C1 (stereo not drawn),inactive
25,COc1ccc(NC(=O)c2ccc3nc(CCc4ccccc4)oc3c2)c(OC)c1,inactive
